Format in all cases: functional
The test system of test [1] is Plasmodium falciparum. The test is described as follows: GSK_TCMDC: Inhibition of Plasmodium falciparum 3D7 in whole red blood cells, using parasite LDH activity as an index of growth. Test compounds present at 2uM.
Test [2] concerns Plasmodium falciparum. The test is described as follows: GSK_TCMDC: Inhibition of Plasmodium falciparum Dd2 in whole red blood cells, using parasite LDH activity as an index of growth. Test compounds present at 2uM.
A further test deals with HepG2. In words: GSK_TCMDC: Percent inhibition of human HepG2 cell line. Test compounds present at 10uM.

In the case of `CC(C)CNC(=O)c1ccnc(-c2ccc(CNC3Cc4ccccc4C3)cc2)c1.O=C(O)C(F)(F)F`, the Inhibition in the test with Plasmodium falciparum [1] was found to be 99%; in the test with Plasmodium falciparum [2], 29%; with HepG2, 25%.
As to `CCC1CN(S(=O)(=O)c2ccc3c(c2)NC(=O)CC(=O)N3)c2cc(Cl)ccc2O1` (stereo not given), the Inhibition is 99% in the test with Plasmodium falciparum [1], 65% in the test on Plasmodium falciparum [2] and 0% in the test on HepG2.
For `CN(C)CCNCc1ccc(-c2ccc3c(Nc4ccc(F)cc4Cl)ccnc3c2)o1`, in that order: 100%, 100% and 31%.
The matching figures for `CC(C)C[C@@H](/C=N/N1CCOC1=O)NC(=O)[C@H](CC(C)C)NC(=O)c1ccc(F)cc1`: 85%, 72% and 1%.
`Cc1nc(NCCCn2ccnc2)cc(-c2cncc(-c3ccc(OC(F)(F)F)cc3)c2)n1`: the Inhibition is 99% in the test with Plasmodium falciparum [1], 11% in the test with Plasmodium falciparum [2] and 2% in the test on HepG2.
In the case of `CC(C)NC(C)(C)CN(Cc1ccc(-c2ccc(C(F)(F)F)cc2)cc1)C(=O)Cn1c(CCc2cccc(F)c2F)nc(=O)c2ccccc21`, the Inhibition in the test with Plasmodium falciparum [1] worked out at 94%; in the test on Plasmodium falciparum [2] it was 68%; in the test on HepG2, 44%.
For `COc1cccc(NC(=O)Nc2ccc(Nc3nc(C)cc(N4CCCC4)n3)cc2)c1`, in that order: 100%, 100% and 28%.
On to `COc1ccc(CCNCCCCCCNCCc2ccc(Cl)c(Cl)c2)cc1OC.Cl`, for which the Inhibition is on record as 100% in the test with Plasmodium falciparum [1], 10% in the test with Plasmodium falciparum [2] and 59% in the test on HepG2.
The matching figures for `O=C(NC1CC1)c1ccc(N2CCC(COc3cccc(F)c3)CC2)nc1`: 89%, 88% and 0%.
`CN1CCN(c2ccc(Nc3c(C(N)=O)cnc4cc(-c5ccoc5)ccc34)cc2C(F)(F)F)CC1.Cl`: the Inhibition came out at 100% in the test on Plasmodium falciparum [1], 97% in the test with Plasmodium falciparum [2] and 13% with HepG2.
For `Br.CC(C)(C)c1ccc(Cn2c(=N)n(CC(=O)c3ccc(-c4ccccc4)cc3)c3ccccc32)cc1`, in that order: 98%, 50% and 63%.
For `N#Cc1ccc(S(=O)(=O)N2C(c3cccc([N+](=O)[O-])c3)C(C(=O)c3ccccc3)N(C3CCCCC3)C2c2cccc([N+](=O)[O-])c2)cc1` (stereo not given), the figures for the Inhibition with Plasmodium falciparum [1], in the test on Plasmodium falciparum [2] and in the test on HepG2 were 83%, 79% and 16%, respectively.
Turning to `CC(=O)Oc1c(C2C=CCCC2)c(OC(C)=O)c2ccccc2c1OC(C)=O` (stereo not given), the Inhibition with Plasmodium falciparum [1] is listed as 95%; in the test with Plasmodium falciparum [2] it was 79%; in the test with HepG2, 10%.
For `CCCCNCc1ccc(-c2nc(CN(Cc3ccc(Cl)c(Cl)c3)C(=O)CN(C)C)cs2)cc1.O=C(O)C(F)(F)F`, in that order: 100%, 51% and 36%.
For `Cc1cc(N)c2cc(NC(=O)CCC(=O)Nc3ccc4nc(C)cc(N)c4c3)ccc2n1`, in that order: 85%, 77% and 0%.
The matching figures for `CCCc1cc(OC)c(C[C@@H]2c3cc(O)c(Cl)cc3CCN2C)cc1OC.Cl`: 98%, 98% and 3%.
Turning to `CCN(CC)CC#Cc1ccc2[nH]c(C)c(Cl)c(=O)c2c1`, the values for the Inhibition in the test on Plasmodium falciparum [1], in the test with Plasmodium falciparum [2] and with HepG2 were 96%, 95% and 11%, respectively.
The matching figures for `CC(C)(C)c1ccc(C(=O)Nc2ccc(NC(=O)c3ccc([N+](=O)[O-])o3)cc2)cc1`: 81%, 4% and 0%.
The matching figures for `Cl.N=C(N)c1cccc(OCCCOc2cccc(NC(=O)Nc3ccc([N+](=O)[O-])cc3)c2)c1`: 98%, 22% and 16%.
`N#Cc1ccc(-c2ccc(C(=O)NCCCCN3CCC(c4ccc5c(c4OCC(N)=O)CCCC5)CC3)cc2)cc1`: the Inhibition in the test with Plasmodium falciparum [1] is given as 87%; in the test with Plasmodium falciparum [2] it was 23%; in the test on HepG2, 21%.
`CS(=O)(=O)c1ccc(-c2cncc(Cl)n2)cc1`: the Inhibition with Plasmodium falciparum [1] is given as 100%; in the test with Plasmodium falciparum [2], 95%; in the test with HepG2, 8%.
`Cc1cccc2nc(-c3ccc(-c4ccc(NC(=O)Nc5ccsc5)cc4)cc3)[nH]c12`: the Inhibition was 100% with Plasmodium falciparum [1], 70% in the test with Plasmodium falciparum [2] and 49% in the test on HepG2.
The matching figures for `O=C(Nc1cccc(CN2CCN(C(=O)c3cccc(F)c3)CC2)c1)c1cccs1.O=C(O)C(F)(F)F`: 95%, 95% and 17%.
As for `O=C(Nc1ccc(Cl)cc1)c1ccc(CN2CCCN(Cc3cccc(Cl)c3)CC2)cc1.O=C(O)C(F)(F)F`, the Inhibition in the test with Plasmodium falciparum [1] was determined as 96%; in the test on Plasmodium falciparum [2], 15%; in the test with HepG2 it was 53%.
Turning to `COc1ccc2nc3cc(Cl)ccc3c(NCc3ccccc3)c2c1.Cl`, the Inhibition was 100% in the test on Plasmodium falciparum [1], 50% with Plasmodium falciparum [2] and 8% in the test on HepG2.
For `COc1ccc(-c2cc3ncnc(N4CCN(CCN5CCCC5)CC4)c3s2)cc1`, in that order: 98%, 90% and 22%.
Regarding `C=CCn1cc(C2CCN(CCCCNC(=O)c3sc(-c4ccc(C(F)(F)F)cc4)nc3CO)CC2)c2cc(OC)ccc21`, the Inhibition in the test with Plasmodium falciparum [1] turned out to be 91%; in the test with Plasmodium falciparum [2], 4%; in the test on HepG2, 40%.
The matching figures for `Nc1cccc(CNCc2ccc(-c3ccc(-c4nc5ccccc5[nH]4)s3)cc2)c1.O=C(O)C(F)(F)F`: 100%, 93% and 12%.
For `Nc1ncc(-c2ccc3[nH]ccc3c2)c2ccc(-c3ccncc3)cc12`, in that order: 100%, 100% and 42%.
Turning to `c1ccc(CN2CCC(Nc3ccc(-c4c[nH]nc4-c4ccccn4)nc3)CC2)cc1`, the Inhibition with Plasmodium falciparum [1] was found to be 97%; in the test on Plasmodium falciparum [2], 23%; in the test on HepG2 it was 1%.
For `Cc1cc(-c2cccc(CNC3CCN(C)CC3)c2)ccc1S(=O)(=O)NCc1ccccc1.O=C(O)C(F)(F)F`, the Inhibition is 99% with Plasmodium falciparum [1], 90% in the test on Plasmodium falciparum [2] and 53% with HepG2.
Consider `Cc1cccc2nc(-c3cccc(-c4ccc(NC(=O)C(=O)c5cccn5C)cc4)c3)[nH]c12`, for which the Inhibition worked out at 100% in the test on Plasmodium falciparum [1], 46% with Plasmodium falciparum [2] and 45% in the test on HepG2.
For `COC(=O)c1cccc(CNCc2ccc(-c3ccc(-c4nc5cc(C(F)(F)F)ccc5[nH]4)s3)cc2)c1.O=C(O)C(F)(F)F`, in that order: 100%, 96% and 34%.
For `CCc1nn2c(Nc3ccncc3)cc(C)nc2c1-c1ccccc1`, in that order: 100%, 98% and 4%.
With `Cc1noc(C)c1-c1ccc2c(Nc3ccc(C(F)(F)F)cc3)c(C(N)=O)cnc2c1.Cl`, the Inhibition in the test with Plasmodium falciparum [1] is 100%; in the test with Plasmodium falciparum [2], 95%; in the test on HepG2, 1%.
The matching figures for `CN(CCCN(C)c1cc(NC(=O)c2cccc(F)c2)ccn1)Cc1cccc(O)c1.O=C(O)C(F)(F)F`: 92%, 4% and 0%.
The matching figures for `CCCCN(CCCC)/C(=N/C(=N)NCc1ccc(Cl)c(Cl)c1)NCCCCCCN/C(=N\C(=N)NCc1ccc(Cl)c(Cl)c1)N(CCCC)CCCC`: 100%, 96% and 9%.
The matching figures for `O=C(/C=C/c1ccc(Cl)c(Cl)c1)N1CCC(CCN2CCC(c3c[nH]c4cc5c(cc34)OCO5)CC2)CC1`: 99%, 65% and 46%.
Regarding `CN=C(NC)c1cccc(NC(=O)C=Cc2ccc(C=CC(=O)Nc3cccc(C(=NC)NC)c3)cc2)c1.Cl`, the results for the Inhibition in the test with Plasmodium falciparum [1], in the test with Plasmodium falciparum [2] and in the test with HepG2 were 98%, 99% and 21%, respectively.
The matching figures for `C[C@H]1CN(Cc2cccc(-c3cc(CNC(=O)c4cccc(C(=O)c5ccc(Cl)c(Cl)c5)c4)ccc3F)c2)CCN1`: 85%, 42% and 40%.
Turning to `O=C(NCCN1CCCC1)c1ccc(-c2ccc(-c3nc4cc(C(F)(F)F)ccc4[nH]3)s2)cc1`, the values for the Inhibition in the test with Plasmodium falciparum [1], in the test on Plasmodium falciparum [2] and with HepG2 were 97%, 65% and 31%, respectively.
The matching figures for `CC(C)C(=O)NC(c1cccs1)c1cc(Cl)c2cccnc2c1O` (stereo not given): 91%, 91% and 23%.
For `CCC(C)NS(=O)(=O)c1ccc2nc(Nc3ccc(C)c(Cl)c3)n(C3CCCCC3)c2c1` (stereo not given), in that order: 99%, 98% and 0%.
In the case of `COc1cc(OCCCN(C)Cc2ccc(OC)c(OC)c2)ccc1NC(=O)c1cccc2c(O)c3cccc(F)c3nc12`, the results for the Inhibition in the test on Plasmodium falciparum [1], with Plasmodium falciparum [2] and in the test on HepG2 were 94%, 62% and 10%, respectively.
On to `Cl.Oc1cccc(-c2nc3cc(C4=NC5CCCCC5N4)ccc3[nH]2)c1` (stereo not given), for which the Inhibition was determined as 98% in the test with Plasmodium falciparum [1], 97% in the test with Plasmodium falciparum [2] and 0% in the test with HepG2.
The matching figures for `CC(C)(C)c1ccc(C(=O)Nc2ccc3nc4c(c(N)c3c2)CCCC4)cc1.Cl`: 100%, 99% and 21%.
For `Cc1nc(C)c(-c2ccc(C(=O)c3ccc(Cl)cc3)cc2)c(O)c1Cl`, in that order: 98%, 95% and 0%.
For `COc1cc(F)c2ncc(F)c(CCN3C[C@H](CNCc4ccc5c(n4)NC(=O)CS5)[C@H](O)C3)c2c1.Cl`, in that order: 91%, 47% and 10%.
For the molecule `COc1ccc(CN2CCCN(Cc3cccc(NC(=O)c4ccc5ccccc5c4)c3)CC2)cc1.O=C(O)C(F)(F)F`, the Inhibition in the test on Plasmodium falciparum [1] came out at 93%; with Plasmodium falciparum [2] it was 11%; in the test on HepG2, 27%.
`O=C(NC1CCN(Cc2ccc3c(c2)OCCO3)CC1)c1ccc(-c2cccc(C(F)(F)F)c2)s1.O=C(O)C(F)(F)F`: the Inhibition came out at 100% in the test with Plasmodium falciparum [1], 35% in the test with Plasmodium falciparum [2] and 99% with HepG2.
`CC1CN(c2cnn(Cc3ccc(NC(=O)Nc4ccc(-c5ccccc5)cc4)cc3)c(=O)c2Cl)CC(C)N1.O=C(O)C(F)(F)F` (stereo not given): the Inhibition is 100% in the test on Plasmodium falciparum [1], 46% with Plasmodium falciparum [2] and 82% in the test with HepG2.
Take `CN1CCN(c2ccnc3ccc(NC(=O)Nc4ccc(-c5ccccc5)cc4)cc23)CC1`: the values for the Inhibition in the test on Plasmodium falciparum [1], in the test with Plasmodium falciparum [2] and in the test on HepG2 were 99%, 41% and 0%, respectively.
For `O=C(O)C(F)(F)F.c1cc(-c2ccc(CNCCCn3ccnc3)cc2)cc(-c2nc3ccccc3[nH]2)c1`, in that order: 100%, 100% and 17%.
The matching figures for `Cc1ccc2c(Cl)c(C(=O)N3CCCc4ccccc43)sc2c1`: 99%, 15% and 4%.
For `COc1cccc(NC(=O)Nc2c(-c3cccc(C(F)(F)F)c3)c(C(F)(F)F)nn2C)c1`, in that order: 93%, 30% and 2%.
On to `Cc1ccc2[nH]c(C)cc(=NN=Cc3ccc(Cl)cc3)c2c1`, for which the Inhibition stood at 100% in the test on Plasmodium falciparum [1], 35% with Plasmodium falciparum [2] and 0% with HepG2.
On to `Cc1noc(C)c1-c1ccc2c(Nc3ccc(Cl)cc3)c(C(N)=O)cnc2c1.Cl`, for which the results for the Inhibition with Plasmodium falciparum [1], in the test on Plasmodium falciparum [2] and in the test on HepG2 were 94%, 67% and 9%, respectively.
In the case of `COc1ccccc1N1CCN(C(C(=O)NCc2ccc(C)cc2)c2ccc(C)cc2)CC1` (stereo not given), the Inhibition stood at 92% in the test with Plasmodium falciparum [1], 79% in the test on Plasmodium falciparum [2] and 12% in the test with HepG2.
Consider `Cc1cc(F)ccc1Nc1nc(N(C)c2ccccc2)c2cc(OCCCN(C)C)ccc2n1`, for which the Inhibition in the test on Plasmodium falciparum [1] is recorded as 100%; in the test on Plasmodium falciparum [2], 49%; in the test with HepG2, 31%.
The matching figures for `CCCc1cc(NC2CCN(C)CC2)nc(Nc2ccc(F)cc2)n1`: 95%, 16% and 20%.

As usually defined, the Inhibition is the percentage by which the read-out fell short of the control. Low readings indicate a response near the control, high ones a response far below the control.
